Cycloheximide cs: counter-screen for Shiga toxin inhibitors: cycloheximide protein synthesis inhibition. 300,000 compounds, 12% hits. max response, %. cell reporter, cycloheximide protein synthesis inhibition counterscreen; in the data active = max response mostly above about 13%, no sharp cut-off; inactive = mostly below about 14%; note: read at 38.3 µM for the half of the compounds with a filed dose
FBPA Giardia inh: blocks Giardia fructose-bisphosphate aldolase activity; 290,000 compounds, 0.71% hits; Potency, µM (top dose mostly 59.6 µM), usual class: inhibitors; purified Giardia FBPA; note: nearly all actives have a fitted effect of over 55% in size
Target sequence (A8B2U2 whole entry, looked up): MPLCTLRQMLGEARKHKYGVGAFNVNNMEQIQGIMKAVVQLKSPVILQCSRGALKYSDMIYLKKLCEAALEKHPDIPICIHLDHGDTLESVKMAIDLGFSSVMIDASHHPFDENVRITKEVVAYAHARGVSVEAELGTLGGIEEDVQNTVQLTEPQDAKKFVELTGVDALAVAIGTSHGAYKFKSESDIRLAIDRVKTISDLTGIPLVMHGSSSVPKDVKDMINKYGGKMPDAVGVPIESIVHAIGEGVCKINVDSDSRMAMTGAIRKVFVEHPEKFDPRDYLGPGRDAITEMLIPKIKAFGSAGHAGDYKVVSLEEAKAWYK
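40 nM FBPA preincubated 10 min at RT with compound (up to 57.5 uM final), then substrate plus GAPDH/TPI/NAD/arsenate coupling and diaphorase/resazurin added. Fluorescence read after 20 min at RT, 525/598 nm.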
NS1 function inh: influenza NS1 inhibition; 270,000 compounds, 0.4% hits; Potency, µM (top dose mostly 46.1 µM); AID 2326; calls by dose curve; note: actives are rising curves; nearly all actives have a fitted effect of over 50% in size
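In this qHTS, NS1 from influenza A is expressed in budding yeast, where it slows growth. Cells are switched from glucose to 2% galactose medium (pH 6.0, -URA), treated with compound, and growth recovery is read at OD600.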
LmPK inh: blocks Leishmania mexicana pyruvate kinase activity; 290,000 compounds, 0.37% hits; Q27686; purified LmPK, Kinase-Glo ATP luminescence, 1 h; Potency, µM (doses to about 57.5 µM), actives largely listed as inhibitors
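ATP generated from ADP (0.1 mM) and PEP (0.5 mM) by 0.1 nM LmPK over 1 h at room temperature (pH 7.2 imidazole buffer) was detected by coupled luciferase luminescence. Values were normalized to uninhibited and no-enzyme wells.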
Shiga toxin inh: blocks Shiga toxin action in Vero cells. inhibition, % at 38.7 µM. Vero cells, Shiga toxin protein synthesis inhibition reporter. 290,000 compounds, 9.2% hits; in the data active = inhibition mostly above about 28%, no sharp cut-off; inactive = mostly below about 43%
A number is an active result; - = inactive; ? = inconclusive; . = no result shown; [ ] = dose if it differs, or a comment. Compounds with a hit are over-represented: about 14% of the library has one in this group of screens. Unless noted, calls come from the whole dose curve; as a rule, active = well fitted curve in the direction sought with a large enough effect; inconclusive = small, poorly fitted or top-dose-only effect, or another doubt; inactive = no such curve, though single readings can be large; an effect the other way counts as inactive or inconclusive.

SMILES | Cycloheximide cs | FBPA Giardia inh | NS1 function inh | LmPK inh | Shiga toxin inh
CCn1ccc(C(=O)Oc2ccc(C(C)C)cc2)n1 | 35.5 | - | - | - | 70.7
CCOc1ccc(NC(=O)CC2SC(=O)N(c3ccccc3)C2=O)cc1 (stereo not drawn) | 21 | - | - | - | 44
COC(=O)CSc1nn(-c2ccc(F)cc2)c(=S)s1 | - | - | . | - | -
CN(Cc1cccc(F)c1)C(=O)c1cccc(S(=O)(=O)N2CCN(Cc3ccccc3)CC2)c1 | - | . | - | - | -
CCOc1ccc(/C=C/C(=O)N(CC)CC(=O)Nc2ccc3c(c2)OCCO3)cc1OCC | - | . | - | - | -
COc1cccc(-n2c(N)cc(=O)nc2SCC(=O)N2CCN(c3ccccc3)CC2)c1 | - | . | - | - | -
CC(=O)OCC(NC(=O)C1CCCN1C(=O)OC(C)(C)C)C1OC(n2ccc(=O)[nH]c2=O)C(OC(C)=O)C1OC(C)=O (stereo not drawn) | - | - | . | . | -
CCCCc1c(C)c2cc(C)ccc2[nH]c1=O | - | - | - | - | -
COCCn1c(-c2ccccc2)nc2ccccc21 | 65.6 | - | ? | - | 96.1
CC1CC(OP(O)(=S)c2ccc(N(C)C)cc2NC(=O)c2cccs2)CC(C)(C)C1 (stereo not drawn) | 31 | - | - | - | -
CO/N=C(\Cn1ncc(N2CCOCC2)c(Br)c1=O)c1ccc(Cl)cc1 | - | - | - | - | -
COc1cccc2cc(C(=O)OCC(=O)NCc3ccc4c(c3)OCO4)c(=O)oc12 | 38 | - | - | - | 67
C=CCOc1c(Br)cc(/C=C2/C(=O)ON=C2C)cc1OC | - | - | - | - | -
CC(C)(C)NC(=O)COC(=O)c1snc(C(=O)NC2CCCCC2)c1N | 18 | - | - | - | 37
CN(C)c1ncc2nc(-c3ccc(F)cc3)c(=O)n(-c3ccccc3)c2n1 | . | - | . | . | .
O=C(Nc1ccccc1)c1ccc(CSc2ccccn2)cc1 | 36 | - | - | 13µM | 63
Oc1ccccc1/C=N/Nc1cccc2cccnc12 | 30 | . | - | - | 101
O=C1CC(/C=C/c2cccnc2)=Nc2ccccc2N1 | 17.4 | - | - | - | -
Cc1ccc(NC(=O)COc2ccccc2C(=O)NCCN(C)C)cc1 | - | - | - | - | -
COC(=O)[C@H]1[C@H]2CC3c4[nH]c5ccccc5c4CCN3C[C@@H]2CC[C@@H]1O (stereo partly drawn) | . | - | . | . | .
CCOc1ccc(CCNC(=O)Cn2ncn3nc(-c4ccc(OC)cc4)cc3c2=O)cc1 | - | - | - | - | -
CCOC(=O)c1c(C)[nH]c(C(=O)OCCOc2ccccc2C)c1C | 45 | - | - | - | 61
CC(C)CC(=O)Nc1nnc(S(=O)(=O)N2CCCCCC2)s1 | - | . | - | - | -
O=C(NC(=S)Nc1ccc(-c2ccc(CO)o2)cc1)c1cccs1 | 46 | - | . | -[11.5 µM] | 67
Cc1cccnc1CNC(=O)C1CCC(=O)N(CCc2cccc(F)c2)C1 (stereo not drawn) | - | - | - | - | -
SMILES | Cycloheximide cs | FBPA Giardia inh | NS1 function inh | LmPK inh | Shiga toxin inh
Cn1cnc2cc(NC(=O)c3cccs3)ccc21 | 41 | - | - | - | 69
O=[N+]([O-])c1cccc(-c2nnc(-c3ccccc3F)o2)c1 | 29.6 | - | - | - | 21.8
CCOc1ccc(-c2nnc(NC(=O)Cc3cc(OC)c(OC)c(OC)c3)o2)cc1 | 18 | - | - | - | 73
Cc1cc(C=C(C#N)C#N)c(C)n1-c1ccccc1 | 22.4 | - | - | - | 108.5
COc1ccc(NC(=O)c2ccc(N3C(=O)C4CC=C(C)CC4C3=O)cc2)c(OC)c1 (stereo not drawn) | - | - | - | - | -
Cc1cccc(NC(=O)c2sc3nc(-c4ccccc4)cn3c2C)n1 | 35.8 | - | - | - | 66.1
COc1ccc2nc(Nc3ccccc3)sc2c1 | 30 | - | . | ? | 60
O=c1/c(=C/c2ccccn2)sc2nc3ccccc3n12 | 36 | - | - | ? | 126
CCc1c(C)[nH]c2ccc(C)cc2c1=O | 22 | - | - | - | 45
COCn1c2ccccc2c2nnc(C(=O)O)nc21 | . | -[12.9 µM] | . | . | .
COc1ccccc1NC(=O)CC1SC(=N)N(c2ccccc2)C1=O (stereo not drawn) | - | - | - | - | -
CC1=NN(c2ccccc2)C(=O)C1C=Nc1ccc(N(C)C)cc1 (stereo not drawn) | 17 | ? | - | - | 39
Cc1cc(C)cc(NC(=O)CCn2c(=O)c3cccn3c3ccccc32)c1 | - | . | - | - | -
CCC(=O)Nc1ccc2c(c1)ncn2-c1ccccc1 | 33 | - | - | - | 85
O=C(N/N=C/c1ccc[nH]1)c1ccc(O)cc1 | 28 | - | - | - | 101
CCc1ccc(S(=O)(=O)/N=C2\C=CC(=O)c3ccccc32)cc1 | - | 7.1µM | . | - | -
CC1CCCCC12NC(=O)N(CC(=O)OCC(=O)c1ccc(OC(F)F)cc1OC(F)F)C2=O (stereo not drawn) | - | . | - | - | -
O=C(N/N=C/c1ccncc1)c1ccc(NS(=O)(=O)c2cccs2)cc1 | - | - | . | - | -
COc1ccc(-c2cccc(-c3cc(=O)oc4cc(OC)c(OC)c(OC)c34)c2)cc1 | - | - | . | . | -
Cc1ccc(CC(=O)Nc2cccc([N+](=O)[O-])c2)cc1 | - | - | - | - | -
O=C(Nc1cccnc1)c1cnc2ccccc2n1 | 13 | - | - | - | 70
Cc1ccc(NC(=O)CNCc2ccccc2)c(Br)c1 | 15.9 | - | . | - | 157.3
CC(=O)c1ccc(N/C=C/C(=O)c2ccc(Br)cc2)cc1 | 11.1 | - | - | - | 21.9
CC1CCCN(C(=O)c2ccc3c(=O)n(C4CCCC4)c(=S)[nH]c3c2)C1 (stereo not drawn) | - | ? | . | - | -
CSc1nc(SCC(=O)NCc2ccco2)c2c3c(sc2n1)COC(C)(C)C3 | - | - | - | - | -
SMILES | Cycloheximide cs | FBPA Giardia inh | NS1 function inh | LmPK inh | Shiga toxin inh
O=C(N/N=C/C=C/c1ccccc1)c1cccc(Br)c1 | - | . | - | - | -
COc1ccc(C(=O)N/C(=C\c2cccs2)c2nc3ccccc3[nH]2)cc1OC | 22 | - | - | - | 98
Cc1nnc2sc(-c3cccc(F)c3)nn2c1=O | - | - | - | - | -
COc1ccc(C(=O)NNC(=O)C23CC4CC(CC(C4)C2)C3)c(OC)c1 | 21.1 | - | - | - | -
CN(C)c1nc(NC2CCC(NC(=O)c3ccc(F)c(F)c3)CC2)nc2ccccc12 (stereo not drawn) | - | - | . | . | -
CC1CCCC(NC(=O)c2ccc3c(c2)NC(=O)CS3)C1C (stereo not drawn) | - | . | - | - | -
Cc1ncc([N+](=O)[O-])n1CC(=O)Nc1ccc2c(c1)OCO2 | - | - | . | - | -
O=C(N/N=C\c1ccccc1OCc1ccccc1)c1ccco1 | 32 | - | - | - | 40
Cc1ccc(NC(=O)Cc2ccsc2)cc1Cl | 25 | - | - | - | 56
CC(NC(=O)[C@H](NC(=O)[C@@H]1Cc2ccccc2CN1)c1ccccc1)c1ccccc1 (stereo partly drawn) | - | ? | - | - | -
Cc1onc(-c2c(Cl)cccc2Cl)c1C(=O)NCCc1ccncc1 | - | . | - | - | -
